TEAD-YAP inh = TEAD-YAP interaction inhibition; AID 1259422; actives 1.4% (n = 640,000); HEK-TIYL cells, TEAD-Gal4/YAP UAS-luciferase luminescence; inhibition, % at 9.12 µM; in the data active = inhibition above about 32%;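 also: 0% = median of test compound wells and 100% = reference inhibitor wells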
MITF primary = human MITF inhibition, primary screen; O75030; AlphaScreen MITF homodimerization, bead proximity signal; inhibition, % at 2.6 µM; actives 0.91% (n = 650,000); in the data active = inhibition above about 50%;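 also: 0% = vehicle wells with protein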
Target sequence (O75030 whole entry, looked up): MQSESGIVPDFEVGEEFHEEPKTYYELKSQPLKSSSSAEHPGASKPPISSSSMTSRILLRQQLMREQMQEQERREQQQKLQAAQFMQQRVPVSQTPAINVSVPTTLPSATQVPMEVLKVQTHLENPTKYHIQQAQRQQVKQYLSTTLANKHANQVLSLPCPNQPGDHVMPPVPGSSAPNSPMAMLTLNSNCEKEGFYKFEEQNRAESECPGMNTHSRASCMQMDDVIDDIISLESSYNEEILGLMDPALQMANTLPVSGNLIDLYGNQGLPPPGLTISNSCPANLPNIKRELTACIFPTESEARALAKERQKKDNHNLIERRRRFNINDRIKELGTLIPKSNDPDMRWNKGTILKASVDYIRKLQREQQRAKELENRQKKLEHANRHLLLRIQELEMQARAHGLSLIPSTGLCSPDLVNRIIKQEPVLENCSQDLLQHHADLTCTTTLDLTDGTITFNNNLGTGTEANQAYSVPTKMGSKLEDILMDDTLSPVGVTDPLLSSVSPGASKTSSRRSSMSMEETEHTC
FBW7 activator = activators of human E3 ligase FBW7. Q969H0. AlphaScreen FBW7–phospho-cyclin E peptide binding, activator screen. AID 1259310. actives 0.13% (n = 650,000). normalized activity (activation), % at 26.1 µM; in the data active = normalized activity above about 1.9%;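 also: purified mutant Fbw7 with reduced substrate affinity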
GPR151 activ = activates the human receptor GPR151; Q8TDV0; PathHunter beta-arrestin GPR151 cells, luminescence; activation, % at 11.2 µM; actives 1% (n = 650,000); in the data active = activation above about 4.9%;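 also: 0% = median of compound wells and 100% = cells with positive control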
An asterisk follows results filed as active. Most compounds without a hit are left out; they make up all but 3.5% or so of the library.

SMILES	TEAD-YAP inh	MITF primary	FBW7 activator	GPR151 activ
O=c1c(Cl)c(Cl)cnn1-c1ccccc1	92.8*	-4.0	0.0	0.3
CC(=O)c1ccc(NC(=O)Nc2ccc(NS(=O)(=O)c3ccc(C)cc3)cc2)cc1	12.6	14.7	-0.1	-0.3
Oc1ccc(Br)cc1CN1CCN(Cc2ccncc2)CC1	17.5	54.4*	-0.4	0.1
CC(C)c1ccc(NC(=O)c2ccc(N(C)C)cc2)cc1	-46.0	5.8	0.6	0.5
COC(=O)c1cc(C(=O)OC)cc(N2C(=O)CC(Sc3nc(O)c(C)c(=O)[nH]3)C2=O)c1 (stereo unspecified)	-2.7	-0.1	-0.1	0.0
CC(C)n1cnc2c(NCc3nc4ccccc4[nH]3)nc(Nc3cnccn3)nc21	77.6*	4.2	-0.1	0.4
CC(=O)Nc1ccc(S(=O)(=O)Nc2sc3c(c2C(N)=O)CCC(C)C3)cc1 (stereo unspecified)	5.5	3.5	0.0	-0.9
COc1cccc2sc(=NC(=O)c3nc4ccccc4s3)n(C)c12	70.9*	-5.3	-0.1	-0.2
CCOC(=O)c1ccccc1NS(=O)(=O)c1ccc(OCC)cc1	47.7*	-14.8	0.0	-2.3
COC(=O)C(C)N1C(=O)S/C(=C/c2ccc(Cl)cc2)C1=O (stereo unspecified)	-15.7	-2.2	-0.1	0.2
Cc1ccsc1C(=O)C1CCCN(Cc2ccc(N3CCNC3=O)cc2)C1 (stereo unspecified)	35.5*	-18.9	0.2	-0.1
COc1cccc(/C=N\Nc2cc(C)c3ccccc3n2)c1OC	59.6*	2.8	-0.2	3.8
CCCC(=O)NC(c1cccc([N+](=O)[O-])c1)c1ccc2cccnc2c1O (stereo unspecified)	66.0*	30.5	-2.0	1.0
CC(=O)Nc1ccc(Nc2nc(Nc3ccncc3)nc3c2ncn3-c2ccccc2)cc1	44.9*	-14.0	3.4*	-1.9
O=S(=O)(NCC1(O)CCCC1)C1CCCCC1	7.8	-0.1	0.1	0.0
c1ccc(-n2cnc3c(NCCN4CCOCC4)nc(Nc4cnccn4)nc32)cc1	48.1*	12.5	0.3	-1.2
COc1cccc(/C=N\NC(=O)c2ccc(C)nc2)c1	-10.4	17.5	0.1	-1.9
CCN1CCN(C(c2ccccc2)c2nnnn2C2CCCCC2)CC1 (stereo unspecified)	39.2*	-5.4	-0.3	1.3
CCCn1c(SCC(=O)N2c3ccccc3CC2C)nnc1-c1ccccn1 (stereo unspecified)	21.9	2.8	-0.2	0.3
C=CCn1c(SCC)nnc1-c1ccc([N+](=O)[O-])cc1	-0.2	8.7	0.1	0.6
O=C(CCl)NC1(C(F)(F)F)Oc2ccccc2O1	-2.5	5.5	-0.2	0.1
Cc1nnc(SCc2ccccc2F)[nH]c1=O	2.5	-7.5	0.5	-1.1
C/C(=N\NC(=O)c1cc(-c2ccncc2)nc2ccccc12)c1ccc(C#N)cc1	41.5*	7.5	0.0	-0.3
COC(=O)c1c(C)oc2ccc(NS(=O)(=O)c3cc([N+](=O)[O-])ccc3C)cc12	24.7	3.1	0.0	0.8
COCCNC(=O)c1cc2c(n(-c3ccc(C)cc3)c1=O)CC(C)(C)CC2=O	-9.5	-1.6	0.2	-1.2
SMILES	TEAD-YAP inh	MITF primary	FBW7 activator	GPR151 activ
COc1cccc(Nc2cc(N3CCCC3)c3noc4c3c2C(=O)c2ccccc2-4)c1	4.0	14.0	-0.1	0.2
CC(C)CN(CC(C)C)C(=O)CCNS(=O)(=O)c1ccc2c(c1)CCC(=O)N2	-5.9	9.0	-0.1	-0.3
COc1ccc(C)cc1S(=O)(=O)N1CCCC(C(N)=O)C1 (stereo unspecified)	1.2	6.3	0.0	0.1
Nc1ccc(N2C(=O)c3ccc(N)cc3C2=O)cc1	34.4*	8.0	0.0	0.2
Cc1ccc2c(c1C)NC(C(=O)O)C1CC=CC21 (stereo unspecified)	-14.8	64.5*	-1.3	-0.7
FC(F)(F)c1ccccc1CN1CCC(N2CCCCC2)CC1	18.6	-5.5	-0.1	1.0
CC(C)C(=O)NC(c1cccc([N+](=O)[O-])c1)c1ccc2cccnc2c1O (stereo unspecified)	73.4*	54.0*	-1.9	0.9
CCOC(=O)C1CCCN(c2cc(Nc3cccc(OC)c3)c3c4c(onc24)-c2ccccc2C3=O)C1 (stereo unspecified)	-2.3	64.3*	-0.5	0.1
CNC(=O)CSc1nnc(-c2ccc3c(c2)OCO3)o1	-25.4	-1.4	-0.1	-1.0
O=C(CCl)Nc1cc(C(=O)O)cc(C(=O)O)c1	4.0	6.8	0.0	-0.5
CC(=O)Nc1ccc(Nc2nc(Nc3ccncn3)nc3c2ncn3-c2ccccc2)cc1	13.5	4.8	5.1*	1.8
Cc1cncc2cccc(NC3CCCN(C(=O)[C@H](C)O)C3)c12 (stereo partly specified)	62.5*	3.6	-0.5	-0.2
CC(C)(C)C(=O)Nc1nnc(SCC(=O)NO)s1	-22.1	9.7	-0.1	-1.7
Cc1cc(C)cc(Oc2c(C(F)(F)F)oc3c(CN4CCCCC4)c(O)ccc3c2=O)c1	-2.8	13.9	0.2	-2.0
O=C(N/N=C/c1ccc(Br)s1)c1ccncc1	35.9*	-6.8	0.0	-7.8
O=C(O)C1C2CC=CC2c2cc(Oc3ccccc3)cc3c2N1CC1CC=CC31 (stereo unspecified)	-1.5	0.3	2.3*	0.1
